Data from PubChem BioAssay (EPA / NIEHS).
Activity calls are given as the source filed them. How the source made its calls: active means hit-call score of the fitted dose curve at least 0.9, where 1 is the maximum; inactive means score below 0.9.

Columns and labels:
Conditions in all cases: mRNA level, 48 h; actives raise or lower the signal
[1] = read-out: Lipase C (LIPC), LIPC (gene 3990); assay: LTEA_HepaRG_LIPC: Life Technologies and Expression Analysis (LTEA) Assay for Lipase C (LIPC) using HepaRG (AID 2283514)
Method in brief: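 Read-out is LIPC transcript level by TaqMan qRT-PCR, normalized to three housekeeping genes, after 48 h chemical treatment of human HepaRG liver cells. Curves span eight concentrations topping at 100 uM; activity in either direction scored relative to 0.5% DMSO.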

[2] = read-out: Lipoprotein lipase (LPL), LPL (gene 4023); assay: LTEA_HepaRG_LPL: Life Technologies and Expression Analysis (LTEA) Assay for Lipoprotein lipase (LPL) using HepaRG (AID 2283515)
Method in brief: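 Read-out is LPL transcript level by qRT-PCR, normalized to three housekeeping genes and fitted bidirectionally against the DMSO control. Human HepaRG cells received chemicals for 48 h at up to 100 uM.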

[3] = read-out: matrix metalloproteinase-10 (MMP10), MMP10 (gene 4319); assay: LTEA_HepaRG_MMP10: Life Technologies and Expression Analysis (LTEA) Assay for matrix metalloproteinase-10 (MMP10) using HepaRG (AID 2283517)
Method in brief: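 Gain or loss of MMP10 mRNA is fitted relative to the 0.5% DMSO vehicle. The human hepatic line HepaRG receives a 48-hour serum-free exposure, in duplicate, with a maximum concentration of 100 uM.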

MYC, MYC (gene 4609) = assay: LTEA_HepaRG_MYC: Life Technologies and Expression Analysis (LTEA) Assay for MYC using HepaRG (AID 2283518)
Method in brief: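 Differentiated HepaRG cells exposed 48 h in serum-free induction medium to 8 concentrations (top 100 uM, half-log steps; 0.5% DMSO), duplicate. MYC mRNA measured by Fluidigm qRT-PCR, normalized to ACTB, GAPDH, POLR2A; bidirectional fit versus DMSO.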

[4] = read-out: matrix metalloproteinase-3 (MMP3), MMP3 (gene 4314); assay: LTEA_HepaRG_MMP3: Life Technologies and Expression Analysis (LTEA) Assay for matrix metalloproteinase-3 (MMP3) using HepaRG (AID 2283519)
Method in brief: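 HepaRG, human; 48 h dosing, 8 conc. (max 100 uM, half-log), duplicate, 0.5% DMSO. Readout: MMP3 transcript by Fluidigm TaqMan qRT-PCR, ACTB/GAPDH/POLR2A-normalised. Gain or loss fitted vs DMSO.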

[5] = read-out: Paternally Expressed 10 (PEG10), PEG10 (gene 23089); assay: LTEA_HepaRG_PEG10: Life Technologies and Expression Analysis (LTEA) Assay for Paternally Expressed 10 (PEG10) using HepaRG (AID 2283520)
Method in brief: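 Chemicals tested on HepaRG cells for 48 h, highest concentration 100 uM. PEG10 expression assessed by qRT-PCR relative to DMSO control.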

[6] = read-out: Nuclear factor NF-kappa-B p105 subunit (Homo sapiens) (UniProt P19838); assay: LTEA_HepaRG_NFKB1: Life Technologies and Expression Analysis (LTEA) Assay for Nuclear Factor Kappa B Subunit 1 (NFKB1) using HepaRG (AID 2283521)
Method in brief: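 HepaRG, 48 h exposure; 8-pt half-log series from 100 uM in 0.5% DMSO; duplicates. Readout: NFKB1 mRNA by qRT-PCR (Fluidigm arrays), housekeeping-normalized. Gain/loss fit vs DMSO baseline.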

[7] = read-out: Protein phosphatase 2A (PPP2R4), PTPA (gene 5524); assay: LTEA_HepaRG_PPP2R4: Life Technologies and Expression Analysis (LTEA) Assay for Protein phosphatase 2A (PPP2R4) using HepaRG (AID 2283522)
Method in brief: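 Gene-expression endpoint in HepaRG hepatic cells: 48 h treatment across eight half-log concentrations up to 100 uM in 0.5% DMSO. PPP2R4 mRNA by qRT-PCR, normalized to three endogenous control genes.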

[8] = read-out: Phosphatase and tensin (PTEN), PTEN (gene 5728); assay: LTEA_HepaRG_PTEN: Life Technologies and Expression Analysis (LTEA) Assay for Phosphatase and tensin (PTEN) using HepaRG (AID 2283523)
Method in brief: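 Read-out is PTEN transcript level by multiplexed TaqMan qRT-PCR after 48 h chemical treatment of human HepaRG cultures in serum-free induction medium. Concentrations spanned 100 uM downward in half-log steps, 0.5% DMSO throughout; activity fitted in both directions against vehicle.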

[9] = read-out: Pyruvate Dehydrogenase Kinase 4 (PDK4), PDK4 (gene 5166); assay: LTEA_HepaRG_PDK4: Life Technologies and Expression Analysis (LTEA) Assay for Pyruvate Dehydrogenase Kinase 4 (PDK4) using HepaRG (AID 2283525)
Method in brief: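 In this multiplexed human HepaRG expression assay, cells are treated 48 h with test chemicals across an eight-point range starting at 100 uM. PDK4 mRNA changes, normalized to ACTB/GAPDH/POLR2A, are fitted in both directions relative to vehicle.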

[10] = read-out: NAD(P)H dehydrogenase [quinone] 1 (NQO1), NQO1 (gene 1728); assay: LTEA_HepaRG_NQO1: Life Technologies and Expression Analysis (LTEA) Assay for NAD(P)H dehydrogenase [quinone] 1 (NQO1) using HepaRG (AID 2283526)
Method in brief: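 Human HepaRG hepatic cells received chemicals for 48 h in serum-free induction medium with 0.5% DMSO, up to 100 uM. Expression was assessed by TaqMan qRT-PCR against housekeeping controls and fitted bidirectionally against DMSO.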

[11] = read-out: Nuclear factor erythroid 2-related factor 2 (Homo sapiens) (UniProt Q16236); assay: LTEA_HepaRG_NFE2L2: Life Technologies and Expression Analysis (LTEA) Assay for Nuclear factor erythroid 2-related factor 2 (NFE2L2) Transcription Factor using HepaRG (AID 2283527);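 further: TaqMan qRT-PCR transcript level normalised to ACTB GAPDH and POLR2A housekeeping genes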
Method in brief: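 Transcript level of NFE2L2 is the read-out, measured by microfluidic TaqMan qRT-PCR and normalized to three housekeeping genes. Human HepaRG cultures received test chemical for 48 h at up to 100 uM in half-log steps. Gain or loss of signal is fitted relative to 0.5% DMSO.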

[12] = read-out: succinate dehydrogenase complex iron sulfur subunit B (SDHB), SDHB (gene 6390); assay: LTEA_HepaRG_SDHB: Life Technologies and Expression Analysis (LTEA) Assay for succinate dehydrogenase complex iron sulfur subunit B (SDHB) using HepaRG (AID 2283528)
Method in brief: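 Readout is SDHB transcript level by qRT-PCR, normalised to three housekeeping genes and fitted bidirectionally against 0.5% DMSO vehicle. Human HepaRG cells were treated for 48 h at up to 100 uM.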

[13] = read-out: Signal transducer and activator of transcription 3 (Homo sapiens) (UniProt P40763); assay: LTEA_HepaRG_STAT3: Life Technologies and Expression Analysis (LTEA) Assay for Signal transducer and activator of transcription (STAT3) using HepaRG (AID 2283529)
Method in brief: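 Read-out is STAT3 mRNA level by qRT-PCR, normalized to three housekeeping genes, in human HepaRG liver cells treated for 48 h. Concentrations ran from 100 uM downward in half-log steps; curves were fitted for gain or loss relative to 0.5% DMSO.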

[14] = read-out: solute carrier (SLCO1B1), SLCO1B1 (gene 10599); assay: LTEA_HepaRG_SLCO1B1: Life Technologies and Expression Analysis (LTEA) Assay for solute carrier (SLCO1B1) using HepaRG (AID 2283530)
Method in brief: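 Differentiated human HepaRG cells were exposed for 48 h in serum-free induction medium to eight half-log concentrations, top 100 uM, in 0.5% DMSO. SLCO1B1 mRNA was measured by qRT-PCR, normalized to ACTB, GAPDH and POLR2A, and fitted bidirectionally against DMSO.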

[15] = read-out: Transforming Growth Factor (TGFA), TGFA (gene 7039); assay: LTEA_HepaRG_TGFA: Life Technologies and Expression Analysis (LTEA) Assay for Transforming Growth Factor (TGFA) using HepaRG (AID 2283532)
Method in brief: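 HepaRG (human liver line), 48 h exposure, 8 conc. half-log down from 100 uM, 0.5% DMSO vehicle, duplicates; serum-free induction medium. TGFA mRNA by TaqMan qRT-PCR, ACTB/GAPDH/POLR2A normalization; gain/loss fit vs DMSO.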

[16] = read-out: Transforming Growth Factor (TGFB1), TGFB1 (gene 7040); assay: LTEA_HepaRG_TGFB1: Life Technologies and Expression Analysis (LTEA) Assay for Transforming Growth Factor (TGFB1) Transporter using HepaRG (AID 2283533)
Method in brief: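 Differentiated HepaRG cells exposed 48 hr in serum-free induction medium to eight half-log concentrations up to 100 uM (0.5% DMSO), duplicate; TGFB1 mRNA by TaqMan qRT-PCR normalised to ACTB, GAPDH, POLR2A; bidirectional fit against DMSO.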

[17] = read-out: sulfotransferase 2A1 (SULT2A1), SULT2A1 (gene 6822); assay: LTEA_HepaRG_SULT2A1: Life Technologies and Expression Analysis (LTEA) Assay for sulfotransferase 2A1 (SULT2A1) using HepaRG (AID 2283531)
Method in brief: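 HepaRG human liver cells, 48 h exposure in serum-free induction medium to 8 half-log concentrations topping at 100 µM (0.5% DMSO), duplicate wells. SULT2A1 mRNA measured by TaqMan qRT-PCR, normalized to ACTB/GAPDH/POLR2A; bidirectional fit against DMSO.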

[18] = read-out: MicroRNA 122 (MIR122), gene 406906; assay: LTEA_HepaRG_MIR122: Life Technologies and Expression Analysis (LTEA) Assay for MicroRNA 122 (MIR122) using HepaRG (AID 2283516); further: the transcript read is the microRNA miR-122
Method in brief: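 HepaRG, 48 h exposure, 8-pt half-log from 100 uM, 0.5% DMSO; TaqMan qRT-PCR; bidirectional fit vs DMSO.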

[19] = read-out: solute carrier (SLC22A1), SLC22A1 (gene 6580); assay: LTEA_HepaRG_SLC22A1: Life Technologies and Expression Analysis (LTEA) Assay for solute carrier (SLC22A1) using HepaRG (AID 2283524)
Method in brief: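 HepaRG (human liver line), 48 h dosing in serum-free induction medium; 8 conc., half-log down from 100 uM, 0.5% DMSO vehicle, duplicates. Endpoint: SLC22A1 mRNA, qRT-PCR, housekeeping-normalized; gain/loss fit vs DMSO.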

Measured: outcome

Sequence of Signal transducer and activator of transcription 3 (Homo sapiens) (P40763 whole entry, looked up): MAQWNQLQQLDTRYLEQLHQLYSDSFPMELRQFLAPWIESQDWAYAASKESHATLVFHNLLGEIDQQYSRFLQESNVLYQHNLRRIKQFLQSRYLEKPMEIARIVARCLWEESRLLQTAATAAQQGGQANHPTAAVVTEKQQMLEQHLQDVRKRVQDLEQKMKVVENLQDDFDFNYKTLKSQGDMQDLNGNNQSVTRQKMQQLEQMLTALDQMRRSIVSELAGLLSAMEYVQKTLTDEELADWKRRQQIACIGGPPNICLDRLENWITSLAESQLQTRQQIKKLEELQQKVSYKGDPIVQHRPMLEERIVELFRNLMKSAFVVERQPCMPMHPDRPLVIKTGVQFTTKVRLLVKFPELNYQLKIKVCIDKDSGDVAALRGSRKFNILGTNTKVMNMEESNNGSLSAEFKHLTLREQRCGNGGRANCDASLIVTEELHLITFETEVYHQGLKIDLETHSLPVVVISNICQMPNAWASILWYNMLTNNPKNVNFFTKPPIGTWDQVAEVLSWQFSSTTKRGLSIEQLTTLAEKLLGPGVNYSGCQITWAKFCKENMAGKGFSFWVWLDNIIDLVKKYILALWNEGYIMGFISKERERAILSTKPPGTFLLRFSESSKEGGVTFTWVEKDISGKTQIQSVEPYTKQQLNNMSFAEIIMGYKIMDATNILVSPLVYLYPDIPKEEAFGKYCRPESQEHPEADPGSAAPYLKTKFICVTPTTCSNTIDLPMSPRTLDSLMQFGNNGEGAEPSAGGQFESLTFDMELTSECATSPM
Sequence of Nuclear factor erythroid 2-related factor 2 (Homo sapiens) (Q16236 whole entry, looked up): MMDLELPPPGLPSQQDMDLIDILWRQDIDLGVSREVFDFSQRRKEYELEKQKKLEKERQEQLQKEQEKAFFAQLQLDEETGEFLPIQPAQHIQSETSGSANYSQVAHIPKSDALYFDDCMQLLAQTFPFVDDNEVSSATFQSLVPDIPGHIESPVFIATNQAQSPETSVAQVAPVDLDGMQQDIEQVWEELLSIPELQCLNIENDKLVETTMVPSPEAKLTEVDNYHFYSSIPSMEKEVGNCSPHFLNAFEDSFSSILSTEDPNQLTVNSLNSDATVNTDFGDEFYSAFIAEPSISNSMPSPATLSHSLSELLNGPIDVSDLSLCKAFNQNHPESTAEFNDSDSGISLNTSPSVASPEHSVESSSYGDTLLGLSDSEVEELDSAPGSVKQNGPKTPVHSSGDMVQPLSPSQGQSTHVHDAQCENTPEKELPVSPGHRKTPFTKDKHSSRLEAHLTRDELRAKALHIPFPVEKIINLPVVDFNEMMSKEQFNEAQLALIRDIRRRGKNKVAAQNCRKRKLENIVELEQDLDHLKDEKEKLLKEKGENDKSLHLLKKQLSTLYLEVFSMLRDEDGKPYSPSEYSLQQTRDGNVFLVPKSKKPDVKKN
Sequence of Nuclear factor NF-kappa-B p105 subunit (Homo sapiens) (P19838 whole entry, looked up): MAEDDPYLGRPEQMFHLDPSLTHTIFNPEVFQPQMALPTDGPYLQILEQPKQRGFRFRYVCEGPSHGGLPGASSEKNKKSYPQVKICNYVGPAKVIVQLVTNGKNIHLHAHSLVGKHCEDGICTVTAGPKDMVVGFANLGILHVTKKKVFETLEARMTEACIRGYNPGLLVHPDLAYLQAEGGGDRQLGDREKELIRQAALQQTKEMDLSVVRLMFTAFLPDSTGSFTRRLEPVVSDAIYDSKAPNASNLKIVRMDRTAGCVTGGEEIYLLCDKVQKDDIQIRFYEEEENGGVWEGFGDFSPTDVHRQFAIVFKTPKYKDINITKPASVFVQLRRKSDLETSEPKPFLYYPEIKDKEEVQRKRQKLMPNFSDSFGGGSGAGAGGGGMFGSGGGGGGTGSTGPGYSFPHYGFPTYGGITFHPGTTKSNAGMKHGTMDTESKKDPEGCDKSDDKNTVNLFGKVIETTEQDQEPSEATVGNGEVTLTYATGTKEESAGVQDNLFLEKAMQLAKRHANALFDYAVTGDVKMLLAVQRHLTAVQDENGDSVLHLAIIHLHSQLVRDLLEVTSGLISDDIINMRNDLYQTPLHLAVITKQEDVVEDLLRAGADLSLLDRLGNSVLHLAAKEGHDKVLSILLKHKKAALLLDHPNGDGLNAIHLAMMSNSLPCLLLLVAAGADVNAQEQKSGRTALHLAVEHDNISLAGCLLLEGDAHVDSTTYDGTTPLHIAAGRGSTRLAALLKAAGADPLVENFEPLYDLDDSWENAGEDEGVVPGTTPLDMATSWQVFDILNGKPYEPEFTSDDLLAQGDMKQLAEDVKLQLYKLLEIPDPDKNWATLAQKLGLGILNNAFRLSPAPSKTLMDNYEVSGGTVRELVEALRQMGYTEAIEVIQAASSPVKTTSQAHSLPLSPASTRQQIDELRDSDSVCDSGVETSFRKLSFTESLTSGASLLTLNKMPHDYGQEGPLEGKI

CCN(CC)C(=S)SSC(=S)N(CC)CC
inactive: [1] | [2] | [3] | MYC, MYC (gene 4609) | [4] | [5] | [6] | [7] | [8] | [9] | [10] | [11] | [12] | [13] | [14] | [15] | [16]

OC[C@H]1O[C@@](CO)(O[C@H]2O[C@H](CO)[C@@H](O)[C@H](O)[C@H]2O)[C@@H](O)[C@@H]1O
inactive: [1] | [2] | [3] | MYC, MYC (gene 4609) | [4] | [5] | [6] | [7] | [8] | [9] | [10] | [11] | [12] | [13] | [17] | [15] | [16]

C=CN1CCCC1=O
inactive: [1] | [2] | [18] | [3] | MYC, MYC (gene 4609) | [4] | [5] | [7] | [8] | [19] | [9] | [10] | [11] | [12] | [13] | [14] | [17] | [15] | [16]

COCc1nnc(-c2ccc[n+]([O-])c2)n1-c1c(Cl)c(Cl)cc2[nH]c(=O)c(=O)[nH]c12
inactive: [1] | [2] | [18] | [3] | MYC, MYC (gene 4609) | [4] | [5] | [7] | [8] | [9] | [10] | [11] | [12] | [13] | [17] | [15] | [16]

O=C(O)[C@H](O)[C@@H](O)C(=O)O
inactive: [1] | [2] | [3] | MYC, MYC (gene 4609) | [4] | [5] | [6] | [7] | [8] | [19] | [9] | [10] | [11] | [12] | [13] | [14] | [17] | [15] | [16]

CCn1nc(C)c2c1C(=O)NCC(c1ccc(O)cc1)=N2
inactive: [1] | [2] | [3] | MYC, MYC (gene 4609) | [4] | [5] | [6] | [7] | [8] | [9] | [10] | [11] | [12] | [13] | [17] | [15] | [16]

CCCCC(CC)C(=O)OCCOCCOCCOC(=O)C(CC)CCCC (centres undefined)
inactive: [2] | [18] | [3] | MYC, MYC (gene 4609) | [4] | [5] | [6] | [7] | [8] | [19] | [9] | [10] | [11] | [12] | [13] | [17] | [15] | [16]
